PrP UTR inh: inhibition of PrP 5' UTR reporter expression | cell-based PrP 5' UTR mRNA reporter, plate reader | hit rate 0.35% among 340,000 | inhibition, % (no concentration beside the values); in the data active means inhibition above about 52%; further: 0 = median of the neutral control wells
MazEF act: activators of E. coli MazEF toxin-antitoxin RNase, primary screen, biochemical, fluorescence, uHTS. Endoribonuclease toxin MazF (Escherichia coli (strain K12)), P0AE70. FAM/BHQ RNA-DNA oligo cleavage fluorescence, 5 h. activation, % at 20 µM. hit rate 0.32% among 350,000. AID 504720, 2011; in the data active means activation above about 50%
Target sequence (P0AE70 whole entry, looked up): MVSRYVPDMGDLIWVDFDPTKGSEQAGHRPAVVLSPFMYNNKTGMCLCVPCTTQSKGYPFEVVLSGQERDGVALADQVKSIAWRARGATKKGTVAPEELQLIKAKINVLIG
BJeLR lethal: MLPCN primary cell-based screen for lethality selective to Ras in HRASV12 cells; BJeLR (HRASV12) viability, CellTiter-Glo ATP luminescence, 48 h; inhibition, % (concentration not given with the values); hit rate 0.17% among 300,000; AID 1554, 2009; in the data active means inhibition above about 50%
PrPC surface inh: inhibitors of human cell surface prion protein PrPC, primary screen, cell-based, TR-FRET. Major prion protein (Homo sapiens), P04156. TR-FRET read-out. inhibition, % at 13.8 µM. hit rate 0.43% among 370,000. AID 720596, 2013; in the data active means inhibition above about 24%; further: 0% = median of the test wells and 100% = reference compound wells
The depositor's hits bear a star; . = no result shown. The list is not random: actives were taken first. Their share in the collection is about 1.1%.

SMILES	PrP UTR inh	MazEF act	BJeLR lethal	PrPC surface inh
O=C(N[C@H](Cc1ccccc1)C(=O)N1CCN(c2ccc(Cl)cn2)CC1)[C@H]1O[C@@H](n2ccc(=O)[nH]c2=O)[C@H](O)[C@@H]1O	.	.	.	2
N#CC1=C(N)Oc2cc(N)ccc2C1c1cccc(Br)c1 (stereo not drawn)	38	-20	56*	-6
Cn1c(CNC(=O)c2ccc(Cl)cc2)nnc1SCC(=O)Nc1sc2c(c1C#N)CCCC2	-37	106*	1	-2
C=CCN1C(=O)c2n[nH]c(C)c2C1c1ccc(C)cc1 (stereo not drawn)	.	.	.	9
Cc1ccc(N(Cc2cc3cc(C)ccc3[nH]c2=O)C(=O)c2cccs2)cc1	5	89*	-7	-2
N#Cc1c(NC(=O)/C=C/c2ccco2)sc2c1CCCC2	2	-4	56*	4
O=C1N=C(N2CCOCC2)S/C1=C/c1ccc(-c2ccccc2Cl)o1	-17	107*	-5	-12
Cn1c(-c2cccc(OCc3ccccc3)c2)nc2c1c(=O)[nH]c(=O)n2Cc1ccccc1	-8	62*	.	-7
C[C@H](O)[C@@H]1C(=O)N2CCc3c([nH]c4c(-c5ccccc5)cccc34)[C@@H]2C[C@@H]1N(C)C(=O)c1ccccc1F	.	.	.	-14
CN(C)c1ccc(/C=C2/SC(=O)N(CCN=C3NS(=O)(=O)c4ccccc43)C2=O)cc1	-48	-319	1	-4
CCOc1cccc(/C=N\NC(=O)Cc2cccs2)c1O	.	.	.	-8
COc1cc2c(cc1OC)C(C(=O)O)C(c1ccc3c(c1)OCO3)N(C)C2=O (stereo not drawn)	.	.	.	3
C(C#CCCCCCCCCC[n+]1ccccc1)#CCCCCCCCCC[n+]1ccccc1	-13	18	52*	17
Cc1cccc(N(C)S(=O)(=O)c2ccc(-c3cnc(C4CC4)o3)cc2)c1	59*	-7	65*	9
O=Nc1ccc(Cl)cn1	.	.	.	-2
O=c1c2ccccc2c(C=Nc2ccccc2O)c(O)n1-c1nccs1	-10	278*	4	-8
Cc1ccc(NS(=O)(=O)c2ccc(NC(=O)c3cccs3)cc2)c(C)c1	-32	53*	2	6
CCCCNC(=O)C1(C(=O)c2ccc(OC)cc2)CC(c2ccccn2)=NO1 (stereo not drawn)	.	.	.	0
CCCN1C(=O)/C(=C/c2ccc3c(c2)OCO3)NC1=S	-8	-26	2	1
O=C(NCCc1ccccc1)OCc1cn(-c2cccc(C(F)(F)F)c2)nn1	.	.	.	4
O=C(Nc1cccc(S(=O)(=O)Nc2ccc(Cl)cc2)c1)c1ccc(Cl)nc1	-10	5	16	29*
O=[N+]([O-])c1cc(C(F)(F)F)ccc1NCCOc1ccccc1	-42	17	-3	-10
CC(=O)Nc1ccc(N/C=C/C(=O)c2ccc(Cl)cc2)cc1	-33	57*	-5	4
Cc1ccccc1C(=O)N1CCC[C@@H]1C(=O)N1CCC[C@H]1C(=O)NCc1ccccc1	.	.	.	-4
Cc1ccc(C(=O)C2=C(O)C(=O)N(Cc3cccnc3)C2c2cccc(Oc3ccccc3)c2)o1 (stereo not drawn)	.	-5	3	44*
SMILES	PrP UTR inh	MazEF act	BJeLR lethal	PrPC surface inh
C=CCn1c(CNC(=O)c2cccs2)nnc1SCC(=O)c1ccc(Br)cc1	-26	71*	-6	3
CC(=O)C1=C(C)N(Cc2ccc(F)cc2)C(=S)NC1c1cccc(F)c1 (stereo not drawn)	.	.	.	-1
O=C(NCc1cc(C(F)(F)F)ccc1Cl)c1cccc2c1C(=O)c1ccc(N3CCC(N4CCCCC4)CC3)cc1S2(=O)=O	.	-218	.	46*
CCSc1ncc(Cl)c(C(=O)Nc2sc3c(c2C(=O)NCc2cccnc2)CCCC3)n1	-22	112*	1	2
O=Cc1ccccc1-n1cncn1	80*	-1	-5	-5
N#Cc1ccccc1NC(=O)c1ccccc1OCC(=O)Nc1ccc2c(c1)oc1ccccc12	-26	-12	13	-3
Clc1ccc(N=NN2CCOCC2)cc1	-38	9	-4	-3
COc1ccc(-c2noc(C3CCCN(C(=O)Nc4ccc(C)c(F)c4)C3)n2)cc1 (stereo not drawn)	.	.	.	-1
O=S(=O)(c1ccc(F)cc1)c1snnc1-c1ccccc1	-61	-2	61*	-4
Cc1oc2c(c1C(=O)NCc1cccnc1)C(=O)c1ccccc1C2=O	.	7	76*	.
O=C(CCN1C(=O)/C(=C\c2ccccc2Cl)SC1=S)Nc1cccnc1	-9	5	-10	-1
N#CC(C(=O)NCCc1ccccc1)c1nc2ccccc2nc1N1CCCCC1 (stereo not drawn)	-2	150*	-11	-1
Cc1ccc2nc(Nc3nc(-c4ccccc4)cc(=O)[nH]3)nc(C)c2c1	-8	-153	7	9
COC(=O)[C@]12C[C@H](CC(=O)N3CCCC3)C(=O)N(Cc3ccc4c(c3)OCO4)C1=C[C@H](C(C)(C)C)O[C@@H]2C	.	.	.	4
COC(=O)[C@]12CCCCC=C1N(Cc1ccc(OC)cc1)C(=O)[C@@H]2CC(=O)N1CCOCC1	.	.	.	8
C[C@@H]1ON(C)[C@H]2C[C@H]3c4[nH]c5cccc(-c6cccc(F)c6)c5c4CCN3C(=O)[C@@H]12	.	.	.	7
CN1CCc2c(sc3c2C(=O)NC(/C=C/c2ccco2)N3)C1 (stereo not drawn)	-14	66*	-1	-3
Cc1cc(O)cc(=O)n1-c1cccc(Br)c1	.	.	.	8
CC(=O)Nc1sc2c(c1-c1nc3ccccc3s1)CN(C(C)C)C2	.	.	.	11
Nc1c(C(=O)c2ccccc2)sc2nsc(SCCN3CCOCC3)c12	.	127*	6	-10
Oc1[nH]c2ccccc2c1N=Nc1ccccc1Cl	-66	17	.	-2
COc1ccc(C(c2c(O)ccc3ccccc23)N2CCOCC2)c(OC)c1 (stereo not drawn)	-54	-28	-2	61*
C[C@@H]1NS(=O)(=O)c2c(F)cccc2O[C@@H]1c1ccccc1	.	.	.	0
COc1cc2c3nnc(-c4ccccc4)c-3cn(Cc3ccc(F)cc3)c2cc1OC	-13	-21	2	-11
Cn1c(/C=C/c2ccccc2[N+](=O)[O-])nc2ccccc2c1=O	-32	233*	-3	7
c1ccc(Cn2ccc3ccc(-c4ccc5ccn(Cc6ccc(-c7ccccc7)cc6)c5c4)cc32)cc1	.	.	.	-5
Cc1ccc(C2NC(=O)Cc3ccccc32)cc1 (stereo not drawn)	-44	247*	0	2
CC(=O)N(c1ccc(Cl)cc1)c1cn(C(C)=O)c2ccccc12	1	4	4	2
CCN1CCN(C(=S)c2ccc(OCC(=O)NCc3ccccc3)cc2)CC1	-20	5	-1	2
O=C(Cc1cccs1)Nc1cccc(-c2nc3cc4ccccc4cc3[nH]2)c1	-127	56*	16	4

Screening results (PubChem)
